Measurements taken from PubChem BioAssay.
Activity calls are given as the source filed them.

Assays:
[1] = small molecules captured by biotinylated probe aFSTL3 – biochemical, small-molecule microarray, fluorescence 635/667, stem cell growth factor project, primary screen (AID 1064); conditions: higher = more signal;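 also: measures binding of the biotinylated anti-FSTL3 antibody to printed compounds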
[2] = binders from COS7 lysate, DM2A8 probe, primary screen, torsin A project, cell lysate, small-molecule microarray, fluorescence 635/667 (AID 1065); conditions: higher = more signal, COS7 lysate expressing mutant human TOR1A
[3] = small molecules captured by biotinylated probe aFGF2 – biochemical, small-molecule microarray, fluorescence 635/667, stem cell growth factor project, primary screen (AID 1067); conditions: higher = more signal;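 also: measures binding of biotinylated aFGF2 protein to printed compounds on slides; z-score merges feature fluorescence and signal-to-noise across triplicate slides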
[4] = small molecules captured by biotinylated probe aFGF10 – biochemical, small-molecule microarray, fluorescence 635/667, stem cell growth factor project, primary screen (AID 1071); conditions: higher = more signal;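 also: score merges 667 nm spot intensity and signal to noise from triplicate slides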
[5] = target: Neurogenic locus notch homolog protein 2 (Homo sapiens) (UniProt Q04721); test: small molecules binding Notch2 protein – biochemical, small-molecule microarray, 635 nm fluorescence, stem cell growth factors, primary screen (AID 1073); conditions: higher = more signal
[6] = target: Pro-neuregulin-1, membrane-bound isoform (Homo sapiens) (UniProt Q02297); test: small molecules binding neuregulin-1 protein – biochemical, small-molecule microarray, fluorescence 635/667, psychiatric disease protein project, primary screen (AID 1075); conditions: NRG1 binding, 635 nm fluorescence, higher = more signal;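 also: score combines 667 nm spot fluorescence with signal to noise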
[7] = test system: Neuregulin-1 EGF-like domain; test: small molecules binding NRG1 EGF domain – biochemical, small-molecule microarray, 635 nm fluorescence, primary screen (AID 1081); conditions: higher = more signal;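 also: binding of the protein to compounds printed on small-molecule microarray slides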
[8] = FRG1 expression reporter modulators in myotubes – cell-based, C2C12 myotubes, firefly/Renilla luciferase, luminescence, FRG1 inhibition for FSHD, primary screen (AID 1084); conditions: FRG1 promoter luciferase, higher = more signal, called active from +8 up or from −8 down
[9] = small molecules captured by biotinylated probe aFST – biochemical, small-molecule microarray, fluorescence 635/667, stem cell growth factor project, primary screen (AID 1086); conditions: higher = more signal;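 also: score merges 667 nm fluorescence with signal-to-noise of each printed compound spot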
[10] = binders of probe aHhip on microarray, primary screen, stem cell growth factor project, biochemical, small-molecule microarray, fluorescence 635/667 (AID 1087); conditions: higher = more signal;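 also: score merges spot fluorescence at 667nm with spot signal to noise ratio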

Sequence of Neurogenic locus notch homolog protein 2 (Homo sapiens) (Q04721 whole entry, looked up, canonical isoform): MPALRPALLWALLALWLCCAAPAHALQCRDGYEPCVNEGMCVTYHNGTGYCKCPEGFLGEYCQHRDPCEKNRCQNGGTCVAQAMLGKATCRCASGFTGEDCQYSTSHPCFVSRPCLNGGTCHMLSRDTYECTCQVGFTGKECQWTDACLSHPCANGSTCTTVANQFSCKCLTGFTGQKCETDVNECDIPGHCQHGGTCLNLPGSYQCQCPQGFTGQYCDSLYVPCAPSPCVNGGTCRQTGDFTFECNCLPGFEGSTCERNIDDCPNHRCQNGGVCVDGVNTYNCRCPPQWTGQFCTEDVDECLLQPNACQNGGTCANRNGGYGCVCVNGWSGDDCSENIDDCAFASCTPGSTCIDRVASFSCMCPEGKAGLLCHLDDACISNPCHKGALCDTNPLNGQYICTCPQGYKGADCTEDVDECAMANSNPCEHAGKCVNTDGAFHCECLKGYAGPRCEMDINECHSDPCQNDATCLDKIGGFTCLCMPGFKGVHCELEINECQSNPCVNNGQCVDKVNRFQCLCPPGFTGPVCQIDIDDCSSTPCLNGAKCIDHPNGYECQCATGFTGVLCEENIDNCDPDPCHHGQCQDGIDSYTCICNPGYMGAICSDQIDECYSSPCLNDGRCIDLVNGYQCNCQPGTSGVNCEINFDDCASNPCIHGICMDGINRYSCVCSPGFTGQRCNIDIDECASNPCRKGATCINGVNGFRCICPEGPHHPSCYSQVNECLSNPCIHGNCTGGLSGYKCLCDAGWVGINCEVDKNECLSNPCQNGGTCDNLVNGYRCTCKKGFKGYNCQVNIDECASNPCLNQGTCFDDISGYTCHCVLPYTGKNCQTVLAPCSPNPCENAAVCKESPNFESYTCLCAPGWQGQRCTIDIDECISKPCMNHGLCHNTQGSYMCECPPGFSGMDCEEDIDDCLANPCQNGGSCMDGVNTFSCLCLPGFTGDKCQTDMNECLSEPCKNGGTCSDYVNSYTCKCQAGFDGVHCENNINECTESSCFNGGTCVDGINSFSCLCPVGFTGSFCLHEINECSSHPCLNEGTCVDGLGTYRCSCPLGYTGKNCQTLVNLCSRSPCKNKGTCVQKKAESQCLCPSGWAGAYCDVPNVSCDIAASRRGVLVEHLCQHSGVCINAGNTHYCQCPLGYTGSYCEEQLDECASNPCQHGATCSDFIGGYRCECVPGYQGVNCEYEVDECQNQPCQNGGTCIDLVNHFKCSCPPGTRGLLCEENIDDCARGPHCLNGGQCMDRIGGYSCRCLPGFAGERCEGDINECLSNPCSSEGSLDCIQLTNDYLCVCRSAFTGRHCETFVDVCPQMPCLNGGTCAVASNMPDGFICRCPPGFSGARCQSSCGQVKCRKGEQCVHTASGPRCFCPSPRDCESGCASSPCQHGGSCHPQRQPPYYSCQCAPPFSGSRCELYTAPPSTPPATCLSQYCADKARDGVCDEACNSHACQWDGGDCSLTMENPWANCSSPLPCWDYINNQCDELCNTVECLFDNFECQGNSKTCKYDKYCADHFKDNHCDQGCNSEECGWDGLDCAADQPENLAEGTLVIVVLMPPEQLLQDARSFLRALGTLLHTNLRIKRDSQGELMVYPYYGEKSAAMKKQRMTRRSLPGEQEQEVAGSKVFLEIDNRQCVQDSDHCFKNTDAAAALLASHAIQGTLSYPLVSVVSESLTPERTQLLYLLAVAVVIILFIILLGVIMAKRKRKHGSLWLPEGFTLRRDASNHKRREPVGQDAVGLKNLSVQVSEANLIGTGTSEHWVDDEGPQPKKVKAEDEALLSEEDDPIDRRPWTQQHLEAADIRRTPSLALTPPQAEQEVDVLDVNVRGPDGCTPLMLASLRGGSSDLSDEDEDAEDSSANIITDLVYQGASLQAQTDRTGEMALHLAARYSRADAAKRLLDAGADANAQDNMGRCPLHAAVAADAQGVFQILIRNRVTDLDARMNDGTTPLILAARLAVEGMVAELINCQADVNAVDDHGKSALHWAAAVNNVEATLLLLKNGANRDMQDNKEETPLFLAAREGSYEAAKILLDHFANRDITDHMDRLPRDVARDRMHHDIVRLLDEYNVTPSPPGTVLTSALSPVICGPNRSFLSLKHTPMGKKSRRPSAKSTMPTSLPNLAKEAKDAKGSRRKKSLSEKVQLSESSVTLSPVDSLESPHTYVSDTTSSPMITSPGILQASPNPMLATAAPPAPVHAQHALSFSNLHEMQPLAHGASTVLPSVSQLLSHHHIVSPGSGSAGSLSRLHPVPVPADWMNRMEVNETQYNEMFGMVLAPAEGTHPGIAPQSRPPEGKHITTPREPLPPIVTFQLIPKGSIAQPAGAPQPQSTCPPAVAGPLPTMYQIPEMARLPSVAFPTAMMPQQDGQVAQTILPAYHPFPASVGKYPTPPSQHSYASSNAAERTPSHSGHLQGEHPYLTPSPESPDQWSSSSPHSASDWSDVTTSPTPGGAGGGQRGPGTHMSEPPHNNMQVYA
Sequence of Pro-neuregulin-1, membrane-bound isoform (Homo sapiens) (Q02297 whole entry, looked up, the tested form may be a part, canonical isoform): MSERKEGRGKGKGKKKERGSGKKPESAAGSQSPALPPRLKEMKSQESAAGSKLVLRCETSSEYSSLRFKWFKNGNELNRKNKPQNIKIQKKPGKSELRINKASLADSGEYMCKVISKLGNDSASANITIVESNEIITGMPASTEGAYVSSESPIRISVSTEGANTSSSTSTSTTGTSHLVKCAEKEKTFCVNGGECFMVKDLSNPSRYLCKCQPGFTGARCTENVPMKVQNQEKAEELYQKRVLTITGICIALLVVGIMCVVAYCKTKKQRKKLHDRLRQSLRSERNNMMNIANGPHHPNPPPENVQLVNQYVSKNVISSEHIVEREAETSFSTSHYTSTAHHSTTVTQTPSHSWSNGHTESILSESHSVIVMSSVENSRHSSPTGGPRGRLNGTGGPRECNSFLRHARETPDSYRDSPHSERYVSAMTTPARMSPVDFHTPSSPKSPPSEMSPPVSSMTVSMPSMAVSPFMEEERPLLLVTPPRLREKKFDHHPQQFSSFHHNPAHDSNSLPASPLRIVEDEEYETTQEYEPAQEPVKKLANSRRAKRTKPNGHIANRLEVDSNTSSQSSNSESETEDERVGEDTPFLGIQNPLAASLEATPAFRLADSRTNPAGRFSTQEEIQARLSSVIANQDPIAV

| SMILES | composite z-score [1] | composite z-score [2] | composite z-score [3] | composite z-score [4] | composite z-score [5] | composite z-score [6] | composite z-score [7] | z-score [8] | composite z-score [9] | composite z-score [10] |
| --- | --- | --- | --- | --- | --- | --- | --- | --- | --- | --- |
| CC(C)[C@H](NC(=O)OC(C)(C)C)[C@@H](O)CC(=O)OC(C)(C)C | -0.273 | -0.584 | -0.116 | -0.267 | -0.756 | -0.739 | -1.18 | 0.0293 (inactive) | -0.357 | 0.0881 |
| COC(=O)[C@]1(CO)N=C(c2ccc(OCCCO)cc2)O[C@@H]1c1ccccc1N=[N+]=[N-] | 0.0947 | 0.525 | -0.0614 | -0.0477 | 0.01 | 1.25 | 0.938 | 2.29 (inactive) | 0.138 | -0.39 |
| COC(=O)C1(C)C=C2C(=C(c3ccccc3)C(=O)C2C)CN1 (stereo not given) | 0.84 | 0.0679 | -0.0535 | -0.18 | -0.167 | 1.96 | 0.691 | 2.35 (inactive) | 0.313 | 0.23 |
| COCCCNC(=O)[C@@]1(CCS(=O)(=O)c2ccccc2)N=C(c2ccc(OCCCO)cc2)O[C@H]1c1ccccc1 | 0.958 | 1.5 | 0.378 | 1.18 | 0.674 | 1.25 | 1.31 | -1.23 (inactive) | 0.56 | 2.04 |
| O=C1CCCC2OC12C(O)CCc1ccccc1 (stereo not given) | -0.555 | 0.475 | -0.166 | 0.411 | 0.455 | -0.333 | -0.251 | 0.42 (inactive) | -0.0128 | -0.226 |
| COc1ccc(CCNC(=O)[C@@H]2c3ccccc3C(=O)N(c3ccc(C)cn3)[C@H]2c2ccc(CO)cc2)cc1 | 1.18 | -0.793 | -0.189 | -0.715 | -1.85 | -1.13 | 1.2 | 0.379 (inactive) | -0.57 | -0.0994 |
| CC(C)[C@@H](OCc1ccccc1)[C@H](C)C=NO[C@H](C)c1cn([C@H](CO)Cc2ccccc2)nn1 | -0.479 | 0.227 | -0.228 | 0.616 | 0.397 | -0.154 | 0.658 | -0.757 (inactive) | 0.344 | -0.409 |
| CCCC[C@@H](O)C1=C(C)C[C@H]2C(=O)N(Cc3ccccc3)C(=O)[C@H]2[C@H]1CO | -0.531 | 0.709 | -0.0564 | 0.185 | -0.0286 | 0.0467 | -0.322 | 0.778 (inactive) | -0.0982 | -0.0237 |
| CC(=O)O[C@H]1C2=C(C(=O)[C@@H]3O[C@@H]31)[C@H]1C(C)O[C@@H]2[C@@]23C(=O)[C@@H]4O[C@@H]4[C@@H](O)C2=CO[C@H](C)[C@@H]13 (stereo not given in full) | -0.295 | 0.16 | -0.0314 | 0.226 | 0.166 | -0.274 | 0.377 | -1.07 (inactive) | -0.0354 | -0.0645 |
| O=C1[C@H]2[C@H]3[C@H](O)[C@H](O)CC(=NOCc4ccccc4)[C@H]3CC[C@H]2C(=O)N1c1ccc(F)cc1F | -0.426 | -0.0076 | -0.0561 | 0.0471 | -0.0497 | 0.757 | 0.106 | 0.131 (inactive) | -0.314 | -0.214 |
| COC(=O)[C@@H]1N=C(c2ccc(OCCCO)cc2)O[C@@H]1c1ccccc1N=[N+]=[N-] | 1.64 | 0.308 | -0.006 | -0.282 | 0.124 | 1.79 | 1.18 | 3.42 (inactive) | 0.864 | 0.189 |
| COC(=O)C1=C(C)N(Cc2ccccc2)[C@]23O[C@](C(=O)OC)(C(=O)N2[C@@H]1c1ccccc1)[C@H]1CCOC(=O)[C@H]13 | -0.602 | 0.601 | -0.0956 | 0.649 | 0.783 | -0.146 | 0.815 | -0.203 (inactive) | 0.0592 | -0.0645 |
| O=C1O[C@@H](c2ccccc2)[C@@H](c2ccccc2)N2[C@@H](c3ccc(O)cc3)[C@]3(C(=O)Nc4ccccc43)[C@@H](C(=O)O)[C@H]12 | -0.149 | 0.227 | -0.0969 | 0.46 | 0.0863 | 1.67 | 1.08 | -1.09 (inactive) | 0.231 | -0.0212 |
| CC(CCC(=O)OC[C@H]1O[C@H](C#Cc2ccccc2)C=C[C@@H]1Oc1ccc(C)cc1)=NOC[C@@H](O)[C@H]1O[C@@H]2OC(C)(C)O[C@@H]2[C@H]1O | -0.378 | -0.587 | -0.229 | -0.44 | -0.836 | -0.116 | -0.0458 | 0.0054 (inactive) | -0.865 | -0.172 |
| C=CC[C@@H]1C=C[C@H](ON=C(C)CCN2CCc3nc(CC)c(CC)cc3C2)[C@@H](CO)O1 | 0.332 | 1.43 | -0.0593 | -0.21 | 0.0383 | -0.21 | 0.987 | 2.55 (inactive) | 0.553 | -0.123 |
| CO[C@@H]1COC(=O)[C@@H]2CCCN2C(=O)[C@@H](C)COC(=O)[C@H](COCc2ccccc2)NC(=O)CC=C[C@H]1C | -0.451 | 0.32 | -0.112 | 0.451 | 0.433 | 0.101 | 0.253 | -0.0485 (inactive) | 0.79 | -0.0645 |
| Cc1ccc(C2CC=C(C(=O)O)CN2S(=O)(=O)c2ccc(C)cc2)cc1 (stereo not given) | 0.004 | 0.157 | -0.0258 | 0.0852 | 0.677 | 1.97 | 0.937 | -2.06 (inactive) | 0.374 | 0.0749 |
| COC(=O)CC=C[C@@H](C)[C@@H](C=NO[C@H](C)c1cn([C@@H]2COC[C@H]2O)nn1)OC | -0.276 | 0.563 | -0.0914 | 0.37 | 0.268 | -0.482 | 0.951 | -0.954 (inactive) | 0.0889 | 0.0024 |
| COc1ccc(O[C@H]2C=C[C@@H](c3ccccc3)O[C@@H]2COC(=O)CCC(C)=NOC[C@@H](C)[C@H](OCc2ccccc2)C(C)C)cc1 | -0.404 | -0.48 | -0.171 | -0.14 | -1.1 | -1.09 | -1.02 | 0.696 (inactive) | -0.504 | -0.184 |
| CC(C)(C)N1C(=O)[C@H]2[C@H]3[C@H](O)[C@H](O)CC(=NOCc4ccccc4)[C@@H]3CC[C@H]2C1=O | -0.0757 | 0.581 | -0.0963 | 0.805 | 1.49 | 0.583 | 1.13 | -1.4 (inactive) | 0.503 | -0.15 |
| CC(=O)OC[C@H]1O[C@@H](ON=C(C)CCN2CCc3nc(-c4ccccc4)c(-c4ccccc4)cc3C2)[C@H](OC(C)=O)[C@@H](OC(C)=O)[C@@H]1OC(C)=O | -0.209 | 0.217 | -0.213 | 0.958 | 1.11 | 0.817 | 0.992 | 0.66 (inactive) | 0.473 | 0.21 |
| CCCCCCc1nc(CCCc2cc3c(c(CCCCCC)n2)[Si](C(C)C)(C(C)C)O[C@H]3c2ccccc2)cc2c1[Si](C(C)C)(C(C)C)O[C@H]2c1ccccc1 | -0.342 | -0.244 | -0.109 | -0.217 | -0.253 | -0.47 | -0.744 | -0.364 (inactive) | 0.163 | -0.277 |
| CC1CC/C=C\[C@H]2OC34C=CCN(C(C)C)C(=O)[C@H]3N(CCCO)C(=O)[C@@H]4C2C(=O)O1 (stereo not given in full) | 0.456 | 1.1 | -0.175 | 0.245 | -0.673 | 1.19 | 0.866 | -0.345 (inactive) | -0.5 | 0.214 |
